From the supplement of paper PMC8253809

Columns and labels:
Experiment in all cases: growth inhibition (% activity, log2 RLU normalised to DMSO / staurosporine); higher = more growth inhibition
Conditions in all cases: 33 µM
DIPGX29 = test system: DIPGX29 (H3.3 K27M diffuse intrinsic pontine glioma line)
In short: (§1)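 Cells (pHGG lines and H9-derived neural stem cells) were plated on Geltrex-coated 384-well plates and exposed to approved drugs at a single final concentration of about 33 μM, in triplicate, for 7 days at 37 °C, 5% CO2. Log2-transformed CellTiter-Glo luminescence was normalised per plate to % activity between solvent and positive control wells, and the growth-inhibition value is the median over replicates.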

DIPGX37 = test system: DIPGX37 (H3.3 K27M diffuse intrinsic pontine glioma line)
In short: as §1

DIPGX7 = test system: DIPGX7 (H3.3 K27M diffuse intrinsic pontine glioma line)
In short: as §1

DIPGX9 = test system: DIPGX9 (diffuse intrinsic pontine glioma line)
In short: as §1

HGGX39 = test system: HGGX39 (paediatric high-grade glioma line)
In short: as §1

HGGX6 = test system: HGGX6 (H3.3 G34R paediatric high-grade glioma line)
In short: as §1

HNSC = test system: HNSC
In short: as §1

SUDIPGIV = test system: SUDIPGIV (diffuse intrinsic pontine glioma line)
In short: as §1

SUDIPGVI = test system: SUDIPGVI (diffuse intrinsic pontine glioma line)
In short: as §1

SUDIPGXIII = test system: SUDIPGXIII (diffuse intrinsic pontine glioma line)
In short: as §1

SMILES	growth inhibition (DIPGX29) [%]	growth inhibition (DIPGX37) [%]	growth inhibition (DIPGX7) [%]	growth inhibition (DIPGX9) [%]	growth inhibition (HGGX39) [%]	growth inhibition (HGGX6) [%]	growth inhibition (HNSC) [%]	growth inhibition (SUDIPGIV) [%]	growth inhibition (SUDIPGVI) [%]	growth inhibition (SUDIPGXIII) [%]
CCc1nc(N)nc(N)c1-c1ccc(Cl)cc1	16.1	2.67	1.94	4.42	7.42	2.78	6.9	12.6	7.22	4.01
C=CCc1cc(OC)c(O)c(C(=O)NCCO)c1	-2.1	0.086	-1.32	0.81	-1.9	-0.129	-0.87	-1.83	0.104	-0.0438
CCC1(c2ccccc2)C(=O)NCNC1=O	-1.25	0.454	0.246	-0.432	2.69	-0.575	3.35	-1.41	0.425	0.0763
COc1ccc2cc1Oc1ccc(cc1)C[C@H]1c3c(cc4c(c3Oc3cc5c(cc3OC)CCN(C)[C@@H]5C2)OCO4)CCN1C	1.78	2.93	1.55	1.36	3.95	0.797	3.27	-0.21	3.68	1.63
Cc1cn([C@@H]2C[C@@H](O)[C@H](CO)O2)c(=O)[nH]c1=O	0.778	-0.0219	0.328	-2.07	-0.771	-3.82	1.03	-0.72	-10.2	-2.27
COC(=O)CCc1ccc(OCC(O)CNC(C)C)cc1 (stereo not given)	0.107	1.63	0.0919	0.526	0.823	1.03	-0.617	-1.21	1.48	0.0941
Nc1c2ccccc2nc2ccccc12	17.5	1.87	5.31	20.4	12.2	14.7	58.1	14.3	5.87	0.896
Clc1ccc2nsnc2c1NC1=NCCN1	-1.22	-2.25	-1.44	-1.35	-0.915	-1.61	-2.35	-2.55	-2.56	-1.44
Oc1ccc(OC2CCCCO2)cc1 (stereo not given)	-0.0269	0.922	1.6	1.43	2.89	2.46	-1.26	0.845	0.118	0.895
COc1ccc(-c2nc3ccc(C4=NNC(=O)CC4C)cc3[nH]2)cc1 (stereo not given)	0.372	2.28	1.98	1.28	3.99	2.72	3	5.46	-4.45	0.884
C[C@@H]1C[C@H]2[C@@H]3CCC4=CC(=O)C=C[C@]4(C)[C@@]3(Cl)[C@@H](O)C[C@]2(C)[C@@]1(OC(=O)c1ccco1)C(=O)CCl	2.55	2.99	2.36	5.3	6.75	4.28	0.466	14.2	2.53	-3.14
NC(=O)c1ncn([C@@H]2O[C@H](CO)[C@@H](O)[C@H]2O)n1	-0.559	0.551	0.987	0.303	1.53	0.756	-0.0938	-0.992	2.19	0.78
C#Cc1cccc(Nc2ncnc3cc(OCCOC)c(OCCO)cc23)c1	6.22	3.87	4.89	4.84	9.77	9.46	31.8	-3.74	2.81	0.549
CN1C(C(=O)Nc2ccccn2)=C(O)c2ccccc2S1(=O)=O	-1.78	1.01	-0.635	-1.57	0.433	-2.07	2.62	-1.29	0.752	-1.07
Cn1cnc([N+](=O)[O-])c1Sc1ncnc2[nH]cnc12	15.9	9.81	21.6	13.8	18.2	18.5	55.8	32.2	8.24	17.1
Nc1c2c(nc3ccccc13)CCCC2	-2.45	1.21	-2.4	-0.673	-0.0323	-0.396	-4.73	1.29	-2.15	-0.353
O=C1OC(CN2CCOCC2)CN1/N=C/c1ccc([N+](=O)[O-])o1 (stereo not given)	-1.53	1.22	-0.714	-0.52	-0.169	0.852	-1.5	-2.29	-0.066	-18.3
COc1cc(C)c(/C=C/C(C)=C/C=C/C(C)=C/C(=O)O)c(C)c1C	5.2	-2.81	6.14	8.33	7.33	6.28	7.89	6.68	4.93	1.6
